Data as given in the supplement of paper PMC12645437, “Orthogonal IMiD-Degron Pairs Induce Selective Protein Degradation in Cells” (ACS Chemical Biology, 2025).
Whole data set: some 8,300 sequences, median “log2 fold change of degron read counts, EGFP-low vs EGFP+ sorted cells (limma voom), compound-induced degradation” near -1.1, cut for the highest 2% near 3.2. The list comes from a sample in which the highest values are over-represented; it also holds similar and randomly drawn sequences.

T1: CRBN, Q96SW2
T1 chain: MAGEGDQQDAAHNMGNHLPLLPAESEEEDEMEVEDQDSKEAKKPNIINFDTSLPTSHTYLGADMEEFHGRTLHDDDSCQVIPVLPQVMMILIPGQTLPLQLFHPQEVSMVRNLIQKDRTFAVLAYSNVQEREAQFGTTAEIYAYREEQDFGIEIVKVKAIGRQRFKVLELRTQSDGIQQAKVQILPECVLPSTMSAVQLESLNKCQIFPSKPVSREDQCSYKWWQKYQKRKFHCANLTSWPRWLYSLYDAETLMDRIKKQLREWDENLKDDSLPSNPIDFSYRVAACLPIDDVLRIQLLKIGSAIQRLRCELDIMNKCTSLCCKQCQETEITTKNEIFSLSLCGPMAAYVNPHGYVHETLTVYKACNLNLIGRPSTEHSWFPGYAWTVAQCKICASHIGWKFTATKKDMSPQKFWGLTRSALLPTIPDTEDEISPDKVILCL


Molecular target: T1, CRBN, Q96SW2
Assay: log2 fold change of degron read counts, EGFP-low vs EGFP+ sorted cells (limma voom), compound-induced degradation; higher = more compound-induced degradation of the degron-EGFP fusion; degrons are variants of IKZF1/3 zinc finger 2; compound dose not given here
Conditions: Jurkat, 18 h
[1] = compound: compound 19 (5-tert-butyl-thalidomide)
[2] = compound: compound 22 (5-morpholino-thalidomide)
[3] = compound: compound 33 (diphenyl IMiD analogue)
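Further: pooled lentiviral library of zinc finger degron-EGFP fusions in mCherry-positive Jurkat cells, FACS-sorted after compound exposure, with degron abundance counted by next-generation sequencing.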

Sequence	log2 fold change of degron read counts [1]	log2 fold change of degron read counts [2]	log2 fold change of degron read counts [3]	log2 fold change of degron read counts (compound: thalidomide)
FVCNQCGRTFTQKGNLLRHIKL [46F_47V_49N_50Q_52G_53R_54T_55F_67L_, Q9UKT9]	-2.81	-2.9	-2.85	-2.6
FACDQCGAIFTQKGNLLRHIKL [46F_47A_49D_50Q_52G_53A_54I_55F_67L_, Q9UKT9]	-1.3	-2.79	-2.17	-2.61
FECEICGHHFTQKGNLLRHIKL [46F_47E_49E_50I_52G_53H_54H_55F_67L_, Q9UKT9]	-3.57	-3.77	-3.12	-3.14
FWCPICGRHFTQKGNLLRHIKL [46F_47W_49P_50I_52G_53R_54H_55F_67L_, Q9UKT9]	0.105	0.12	-0.0382	-0.795
FTCNQCGANFTQKGNLLRHIKL [46F_47T_49N_50Q_52G_53A_54N_55F_67L_, Q9UKT9]	-2.31	-1.9	-1.02	-1.51
FCCEQCGAQFTQKGNLLRHIKL [46F_47C_49E_50Q_52G_53A_54Q_55F_67L_, Q9UKT9]	-0.606	-1.61	0.54	-0.701
FFCDVCGAGFTQKGNLLRHIKL [46F_47F_49D_50V_52G_53A_54G_55F_67L_, Q9UKT9]	2.13	0.815	-0.261	-2.07
FICEICGRFFTQKGNLLRHIKL [46F_47I_49E_50I_52G_53R_54F_55F_67L_, Q9UKT9]	-1.91	-1.81	-0.249	-0.59
FRCNICGAFFTQKGNLLRHIKL [46F_47R_49N_50I_52G_53A_54F_55F_67L_, Q9UKT9]	-1.52	-1.67	-0.33	0.791
FTCEQCGATFTQKGNLLRHIKL [46F_47T_49E_50Q_52G_53A_54T_55F_67L_, Q9UKT9]	-2.43	-0.729	0.386	0.407
LNCPICGFTCTQKGNLLRHIKL [46L_47N_49P_50I_52G_53F_54T_55C_67L_, Q9UKT9]	2.24	1.48	1.4	1.99
LDCPICGFTCTQKGNLLRHIKL [46L_47D_49P_50I_52G_53F_54T_55C_67L_, Q9UKT9]	1.14	0.297	1.7	2.41
LCCPICGFTCTQKGNLLRHIKL [46L_47C_49P_50I_52G_53F_54T_55C_67L_, Q9UKT9]	2.3	2.71	3.14	3.38
FFCNQCGHLFTQKGNLLRHIKL [46F_47F_49N_50Q_52G_53H_54L_55F_67L_, Q9UKT9]	-1.66	-2.07	-1.87	-1.3
FSCDICGAAFTQKGNLLRHIKL [46F_47S_49D_50I_52G_53A_54A_55F_67L_, Q9UKT9]	2.34	2.19	1.4	0.487
FFCPICGAQFTQKGNLLRHIKL [46F_47F_49P_50I_52G_53A_54Q_55F_67L_, Q9UKT9]	3.07	3.66	2.49	1.8
FMCPICGAQFTQKGNLLRHIKL [46F_47M_49P_50I_52G_53A_54Q_55F_67L_, Q9UKT9]	0.245	1.26	2.62	1.97
FECPICGAQFTQKGNLLRHIKL [46F_47E_49P_50I_52G_53A_54Q_55F_67L_, Q9UKT9]	-0.254	-0.469	2.11	2.88
FKCPICGAQFTQKGNLLRHIKL [46F_47K_49P_50I_52G_53A_54Q_55F_67L_, Q9UKT9]	-0.0361	-1.47	-1.09	0.0895
FVCPICGAQFTQKGNLLRHIKL [46F_47V_49P_50I_52G_53A_54Q_55F_67L_, Q9UKT9]	0.269	3.03	2.65	2.8
FSCPICGAQFTQKGNLLRHIKL [46F_47S_49P_50I_52G_53A_54Q_55F_67L_, Q9UKT9]	2.37	2.25	1.87	1.54
FICPICGAQFTQKGNLLRHIKL [46F_47I_49P_50I_52G_53A_54Q_55F_67L_, Q9UKT9]	-0.147	2.86	2.84	2.97
FWCPICGAQFTQKGNLLRHIKL [46F_47W_49P_50I_52G_53A_54Q_55F_67L_, Q9UKT9]	3.01	3.69	2.52	1.76
FTCPICGAQFTQKGNLLRHIKL [46F_47T_49P_50I_52G_53A_54Q_55F_67L_, Q9UKT9]	0.221	2.57	2.32	3.06
FACPICGAQFTQKGNLLRHIKL [46F_47A_49P_50I_52G_53A_54Q_55F_67L_, Q9UKT9]	3.33	2.33	1.68	1.29
FYCPICGAQFTQKGNLLRHIKL [46F_47Y_49P_50I_52G_53A_54Q_55F_67L_, Q9UKT9]	3.2	3.56	2.65	1.7
FRCPICGAQFTQKGNLLRHIKL [46F_47R_49P_50I_52G_53A_54Q_55F_67L_, Q9UKT9]	-0.000477	0.626	1.17	1.41
FWCEICGRSFTQKGNLLRHIKL [46F_47W_49E_50I_52G_53R_54S_55F_67L_, Q9UKT9]	0.727	1.06	0.626	-1.3
